Cruzain noTriton: qHTS Assay for Promiscuous and Specific Inhibitors of Cruzain (without detergent); Cruzipain (Trypanosoma cruzi), P25779; purified cruzain, Z-FR-AMC fluorescence, no detergent; Potency, µM, actives largely listed as inhibitors; 200,000 compounds, 2.3% hits; AID 1476, 2009; note: nearly all actives have a fitted effect of over 40% in size
Target sequence (P25779 123-467 limits assumed): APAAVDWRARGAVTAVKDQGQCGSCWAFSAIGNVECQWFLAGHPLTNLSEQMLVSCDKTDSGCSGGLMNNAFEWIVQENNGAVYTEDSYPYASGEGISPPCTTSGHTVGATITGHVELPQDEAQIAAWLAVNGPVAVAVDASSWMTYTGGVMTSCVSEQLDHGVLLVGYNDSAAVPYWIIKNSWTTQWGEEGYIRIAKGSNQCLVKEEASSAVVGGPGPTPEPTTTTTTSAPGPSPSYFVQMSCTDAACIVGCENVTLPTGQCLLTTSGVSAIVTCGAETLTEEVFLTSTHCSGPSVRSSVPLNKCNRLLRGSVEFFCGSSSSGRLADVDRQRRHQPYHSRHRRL
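Detergent-free condition (0.00005% Triton X-100) in acetate buffer pH 5.5 with DTT. 1.5 nM enzyme and compound were pre-mixed 15 min, then 2 uM Z-FR-AMC substrate added; reaction progress from fluorescence change between first and third reads (60 s).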
Cruzain Triton: qHTS Assay for Promiscuous and Specific Inhibitors of Cruzain (with detergent); Cruzipain (Trypanosoma cruzi), P25779; purified cruzain, Z-FR-AMC fluorescence, 0.01% Triton; Potency, µM, hits mostly inhibitors; 200,000 compounds, 0.43% hits; note: nearly all actives have a fitted effect of over 40% in size
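Cysteine protease activity tested under reducing, mildly acidic conditions (100 mM sodium acetate pH 5.5, 5 mM DTT) plus 0.01% Triton X-100. Cruzain 1.5 nM; substrate Z-FR-AMC 2 uM; 15 min compound preincubation at room temperature.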
Large screens that a line does not name were inactive. Sampled rows, rich in hits. Any-hit rate of the full collection: about 2.4%. Calls come from the whole dose curve; as a rule, active = well fitted curve in the direction sought with a large enough effect; inconclusive = small, poorly fitted or top-dose-only effect, or another doubt; inactive = no such curve, though single readings can be large; an effect the other way counts as inactive or inconclusive.

Fc1ccc(CSc2nc3ncc(Br)cc3[nH]2)cc1	Cruzain noTriton inconclusive
C=C(C)C(O)/C=C/c1ccc(Br)cc1 (stereo not given)	none
Cc1ccc(C(=O)COC(=O)c2cc(-c3ccccc3)nc3ccccc23)cc1C	none
CN(C)S(=O)(=O)c1cc(NC(=O)COC(=O)Cc2ccccc2)ccc1Cl	none
Cc1ccc(C(=O)COC(=O)CNC(=O)C(c2ccccc2)c2ccccc2)cc1[N+](=O)[O-]	none
O=C(Nc1ccccc1N1CCCCC1)c1ccc(N2C(=O)c3ccccc3C2=O)cc1	Cruzain noTriton inconclusive
CC(C)[C@@H]1NC(=O)c2cc([N+](=O)[O-])cc(I)c2NCC[C@@H](C(N)=O)NC(=O)[C@H](CO)NC1=O	Cruzain noTriton inconclusive
Cc1ccc(C(=O)N/C(=C/c2ccc(Cl)cc2)C(=O)Nc2cccc(C(=O)O)c2)cc1	Cruzain noTriton inconclusive
CN1[C@@H]2CC[C@@H]1CC(OC(=O)[C@H](CO)c1ccccc1)C2 (stereo not given in full)	none
COc1ccc(-c2csc3nc(C)n(-n4cccc4)c(=O)c23)cc1OC	none
CCN1CCN(CCCNC(=O)c2cn(CCOC)c(=O)c3c2c2ccccc2n3C)CC1	none
COc1ccc2c(c1)c1nnc(SCC(=O)N3C(C)CCCC3C)nc1n2C (stereo not given)	Cruzain Triton 17.8µM
COc1ccc(NC(=O)c2cn(-c3ccccc3)nc2-c2ccc(C)cc2)cc1	none
COc1cc(NC(=O)COC(=O)CNC(=O)c2cc(C)cc(C)c2)c(C)cc1[N+](=O)[O-]	Cruzain Triton inconclusive
CCOC(=O)c1cc(-c2ccccc2)sc1NC(=O)CN1C(=O)NC(CC)(c2ccc(F)cc2)C1=O (stereo not given)	Cruzain noTriton 10µM
COc1ccc(NC(=O)C2CCN(S(=O)(=O)c3c(C)noc3/C=C/c3cccs3)CC2)cc1	none
Cc1ccc(NC(=O)COC(=O)CNC(=O)c2ccc(Br)cc2)c(C)c1	Cruzain noTriton 16µM, Cruzain Triton 14µM
NC(=O)CSc1nnc(-c2cc(-c3cccs3)nc3ccccc23)o1	none
COc1ccc(NC(=O)CSc2ncc(-c3ccc(F)cc3)n2Cc2ccco2)cc1	none
Cc1ccccc1OCc1nc(-c2ccc(NC(=O)c3ccc4c(c3)OCO4)cc2)no1	Cruzain noTriton 12.6µM
COc1ccc2[nH]c3c(c2c1)CCN=C3C	Cruzain noTriton 12.6µM
COc1ccc(-c2ccc3c(N)c(C(=O)NCc4ccc(C)cc4)sc3n2)cc1	Cruzain noTriton 15.8µM, Cruzain Triton 12.6µM
COc1ccccc1N1CCN(C(=O)C2CCCN(S(=O)(=O)c3ccc4c(c3)oc(=O)n4C)C2)CC1 (stereo not given)	Cruzain noTriton inconclusive
Cc1ccc(-c2cc(-c3ccccc3)[nH]c(=S)c2C#N)cc1	Cruzain noTriton 15.8µM
Cc1cc(C)n(-c2nc3ccccc3c3nc(C)nn23)n1	none
N#Cc1c(C(F)(F)F)cc(-c2cccs2)nc1SCC(=O)Nc1cccc(Cl)c1	none
CCOC(=O)c1cc(-c2ccccc2)sc1NC(=O)CSc1nncs1	none
CSc1nc2ccccc2cc1/C=C(\C#N)c1ccc(Cl)c(Cl)c1	Cruzain noTriton 25µM
CCOC(=O)C1CCN(c2cc(C)nc3c(-c4ccccc4OC)c(C)nn23)CC1	none
CC(=O)c1ccc2c(c1)C1C(Cl)C(Sc3ccccc3[N+](=O)[O-])CC1C(c1ccccc1)N2 (stereo not given)	Cruzain noTriton 4µM
CC(C)Nc1ccc(Nc2ccccc2)cc1	Cruzain noTriton 31.6µM
CCCCc1c(O)nc(SCCC(=O)O)[nH]c1=O	none
CC(=O)Nc1ccc(C(=O)OCC(=O)c2ccc(C)c([N+](=O)[O-])c2)cc1	none
COc1ccccc1CNc1ccc(-c2nc(C)no2)cc1[N+](=O)[O-]	Cruzain noTriton 20µM
C=C(C)c1cccc(C(C)(C)NC(=O)N2CCN(C/C=C/c3ccccc3)CC2)c1	none
O=C(Cc1sc(-c2ccccc2Cl)nc1-c1ccccc1)Nc1ccccc1	Cruzain noTriton 12.6µM
O=C(NCCc1ccccc1)c1ccc(Cl)c([N+](=O)[O-])c1	none
COc1cccc(NC(=O)C2CCN(S(=O)(=O)c3c(C)noc3/C=C/c3cccs3)CC2)c1	Cruzain noTriton 15.8µM
CCCSCCCNC(=O)C1CCCN(C(=O)c2cnn(-c3ccccc3)c2-n2cccc2)C1 (stereo not given)	Cruzain noTriton inconclusive
Cc1ccc2ccc3cc(C(=O)N4CCN(c5ccccc5F)CC4)nc3c2[nH]1	none
N#Cc1c(-c2ccc(C(F)(F)F)cc2)cc(-c2ccccc2)[nH]c1=S	none

Compound activity: PubChem, National Center for Advancing Translational Sciences (NCATS)
